HTT-AS promoter – Primary qHTS for Identification of Small Molecule Activators of Huntingtin-Antisense Promoter Activity; Potency, µM (top dose mostly 57.5 µM), for inactives: at the top dose activity change, positive = activation, actives largely listed as activators; HEK293 HTT-AS promoter firefly luciferase reporter, 24 h; response scale: percent change from vehicle, -100% = no light; 48,000 compounds, 0.24% hits; also: nearly all actives have a fitted effect of over 55% in size
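HEK293 luciferase promoter-reporter cells (2,500/well) plated 24 h, then compounds added at up to 57.5 uM final for 24 h at 37 °C. Firefly luminescence by Dual-Glo, normalized to vehicle (0%) and zero RLU (-100%).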
NTMT1 inh – Primary qHTS for Inhibitors of N-terminal methyltransferase 1 (NTMT1): MTaseGlo Assay; NTMT1 MTase-Glo SAH luminescence, purified enzyme; AID 1645870, 2021; 59,000 compounds, 2.5% hits; Potency, µM (titrated, usually from 114 µM), for the others: at the highest dose activity change, negative = inhibition, hits mostly inhibitors;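 also: plate controls were DMSO vehicle for no effect and no enzyme for full effect; nearly all actives have a fitted effect of over 65% in size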
Target sequence (Q9BV86 whole entry, looked up): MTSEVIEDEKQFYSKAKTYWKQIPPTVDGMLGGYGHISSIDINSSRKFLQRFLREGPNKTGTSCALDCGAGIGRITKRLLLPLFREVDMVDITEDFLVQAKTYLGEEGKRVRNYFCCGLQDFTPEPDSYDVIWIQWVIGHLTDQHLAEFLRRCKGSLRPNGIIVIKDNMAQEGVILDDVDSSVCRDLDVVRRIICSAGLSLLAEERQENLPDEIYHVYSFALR
FH mod – Identification of activators of human fumarate hydratase by quantitative high-throughput screening; Fumarate hydratase, mitochondrial (Homo sapiens), P07954; Potency, µM (series often up to 79.9 µM), for the others: at the top dose activity change, negative = inhibition, hits mostly inhibitors; 54,000 compounds, 0.22% hits; AID 1347055, 2019; FH coupled MDH/diaphorase resazurin fluorescence, 15 min; also: % is scaled to controls: 0 for no effect and ±100 for the full control effect; the screen sought activators but most active calls are inhibition curves; nearly all actives have a fitted effect of over 45% in size
Target sequence (P07954 whole entry, looked up): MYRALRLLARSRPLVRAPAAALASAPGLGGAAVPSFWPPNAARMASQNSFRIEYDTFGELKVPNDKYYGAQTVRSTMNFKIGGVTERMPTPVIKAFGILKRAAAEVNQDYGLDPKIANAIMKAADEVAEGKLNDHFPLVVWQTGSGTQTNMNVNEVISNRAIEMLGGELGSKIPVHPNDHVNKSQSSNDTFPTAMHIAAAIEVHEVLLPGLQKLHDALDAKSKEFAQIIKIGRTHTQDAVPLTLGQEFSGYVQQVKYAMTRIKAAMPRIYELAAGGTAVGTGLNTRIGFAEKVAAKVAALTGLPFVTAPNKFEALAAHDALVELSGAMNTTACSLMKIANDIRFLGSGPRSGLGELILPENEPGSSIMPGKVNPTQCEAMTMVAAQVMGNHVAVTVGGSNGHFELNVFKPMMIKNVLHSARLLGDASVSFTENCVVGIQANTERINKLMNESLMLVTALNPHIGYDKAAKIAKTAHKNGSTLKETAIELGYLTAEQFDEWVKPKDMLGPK
HTT prom inh – Primary qHTS for Identification of Small Molecule Inhibitors of Huntingtin Promoter Activity; HEK293 HTT promoter firefly luciferase reporter, 24 h; Potency, µM (titrated, usually from 57.5 µM), inactives show at the top dose activity change, negative = inhibition, usual class: inhibitors; 48,000 compounds, 0.93% hits; AID 1508623, 2021; also: nearly all actives have a fitted effect of over 50% in size
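Firefly luciferase readout (Dual-Glo, 10 min RT) after 24 h, 37 °C compound exposure (final up to 57.5 uM) of HEK293 reporter cells cultured 24 h beforehand; PTC124 at 50 uM final as control inhibitor; activity scaled vehicle 0%, zero RLU -100%.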
Numbers without * were called inactive; ? = inconclusive; nt = no result shown; ! = a repeat was not active; [ ] = remark or other dose. An excerpt weighted towards active compounds, which were near 2.6% of everything screened. Calls follow the shape of the dose curve; as a rule, active = well fitted curve in the direction sought with a large enough effect; inconclusive = small, poorly fitted or top-dose-only effect, or another doubt; inactive = no such curve, though single readings can be large; an effect the other way counts as inactive or inconclusive. Potency is read from the fitted curve at half-maximal effect.

SMILES	HTT-AS promoter	NTMT1 inh	FH mod	HTT prom inh
OC[C@H]1O[C@@H](n2cnc3c(=S)nc[nH]c32)[C@H](O)[C@@H]1O	-57.3%	5.62µM*	3.8%[53.3 µM]	?
COc1ccc(N2C[C@]34C=C[C@H](O3)C(C(=O)O)C4C2=O)cc1OC (some centres not stated)	nt	13.2%	nt	nt
COc1cc(OC)cc(-c2cc3nc(C)c(CCC(=O)NCc4ccccc4)c(C)n3n2)c1	-86.4%	-4.6%	?	2µM*
CC(C)c1ccccc1-c1ncc(N(C)C)c(NCc2ccc(-c3cccnc3)cc2)n1	nt	13.2%[57.5 µM]	nt	nt
CC(C)c1ccc(Nc2c(-c3ccccn3)nc3ccccn23)cc1	-66.9%	12.5%	22.1%	25.1µM*
Cc1cc(C)cc(C(=O)NOCCCCCC(=O)NO)c1	nt	-8.6%[57.5 µM]	-0.9%	nt
N#C/C(=C\c1ccc(O)c(O)c1)C(=O)NCCCNC(=O)/C(C#N)=C/c1ccc(O)c(O)c1	nt	1.26µM*	?	nt
COc1ccc2nc(NC(=O)c3cc(=O)c4ccccc4o3)sc2c1	3.16µM*	?	-1.9%	66.7%
CCOC(=O)c1cc(C)n(CC2CCC(C(=O)Nc3cccc(Cl)c3)CC2)c1C (configuration not stated)	-16.6%	3.3%	-22.7%	?
CCCCNC(=O)Nc1ccc2c(c1)N(C)C(=O)c1ccccc1S2	-35.3%	89.1µM*	-24.5%	?
CCC1(O)CC2CN(CCc3c([nH]c4ccccc34)[C@@](C(=O)OC)(c3cc4c(cc3OC)N(C=O)C3[C@]45CCN4CC=C[C@@](CC)([C@@H](OC(C)=O)[C@]3(O)C(=O)OC)[C@H]45)C2)C1 (some centres not stated)	nt	nt	-6.6%[53.3 µM]	nt
Cc1ccc(Cn2ccn(CC(=O)Nc3ccccc3C(F)(F)F)c(=O)c2=O)cc1	-8.0%	-28.3%	-3.3%	-26.3%
Cc1ccc(Nc2nnc(Cc3ccncc3)c3ccccc23)cc1Br	nt	1.4%	nt	nt
C[C@@H]1O[C@@H](O[C@H]2[C@H](O[C@H]3[C@H](O[C@H]4CC[C@@]5(C)C(CC[C@]6(C)C5CC=C5[C@@H]7CC(C)(C)C[C@@H](O)[C@]7(C)CC[C@]56C)C4(C)C)O[C@H](C(=O)O)[C@@H](O)[C@@H]3O)O[C@H](C(=O)O)[C@H](O)[C@@H]2O)[C@H](O)[C@H](O)[C@H]1O (some centres not stated)	nt	4.5%[12.6 µM]	-2.0%[20.6 µM]	nt
O=C(NC1CCCc2c1cnn2-c1ccc(F)cc1F)c1ccn[nH]1 (configuration not stated)	nt	-4.3%	nt	nt
COc1ccccc1Nc1ncc2c(n1)CCN(CC(C)C)C2	12.6µM*	-3.6%	0.8%	28.6%
CCS(=O)(=O)c1ncc(Cl)c(C(=O)N(Cc2ccccc2)Cc2ccco2)n1	-93.5%	-2.1%	4.3%	35.5µM*
CC(C)(N)c1cc(C(=O)N[C@@H]2CCc3ccc(Oc4ccnc5c4CCC(=O)N5)cc3C2)cc(C(F)(F)F)c1	nt	?	-7.3%	nt
CCCCN(CCCC)C(=O)CN1C[C@H](c2ccc3c(c2)OCO3)[C@@H](C(=O)O)[C@@H]1c1ccc(OC)cc1	nt	?	1.0%	nt
Cc1cc(Cl)ccc1COc1ccnn1-c1cc(C(=O)O)ccn1	nt	-15.2%[57.5 µM]	23.0%	nt
CN(C)[C@@H]1C(=O)C(C(N)=O)=C(O)[C@@]2(O)C(=O)C3=C(O)c4c(O)cccc4C[C@H]3C[C@@H]12	-27.9%	?	-7.8%[53.3 µM]	?
Cc1ccc(-n2c(-c3ccco3)nc3c(cnn3-c3ccc(C)cc3)c2=O)cc1	-25.8%	-9.7%	-13.1%	-19.3%
Cc1cc(-c2nnc3n2CCCCC3)c(C)n1-c1ccc(Cl)cc1	nt	23.0%	nt	nt
CCOc1ccc(S(=O)(=O)NCCc2csc3nc(-c4ccc(F)cc4)nn23)cc1	-41.6%	2.0%	-7.5%	25.1µM*
O=c1ccc2ccc(O)c(O)c2o1	-92.8%	-19.4%[57.5 µM]	?	?
SMILES	HTT-AS promoter	NTMT1 inh	FH mod	HTT prom inh
c1csc(CNc2ncnc3cc(-c4ccc5c(c4)OCO5)ccc23)c1	nt	-27.2%	nt	nt
Cc1ccc(CNC(=O)c2ccc3nc(SCc4ccc(F)cc4)[nH]c3c2)cc1	-87.1%	?	?	22.4µM*
[N-]=[N+]=Nc1ccc(C(=O)CSC[C@H](NC(=O)CC[C@H](N)C(=O)O)C(=O)NCC(=O)O)cc1	nt	nt	31.6µM*	nt
Cc1ccn2c(Nc3ccccc3C)c(-c3ccccn3)nc2c1	-45.9%	1.5%	?	?
CN(C)CCCNc1cc(N2CCN(C3CCCCC3)CC2)c2noc3c2c1C(=O)c1ccccc1-3	-18.1%	11.2µM*	-10.2%	-3.3%
CC(C)(C)OC(=O)N1CCC(C(=O)Nc2ccc([S+](=O)([O-])Nc3nccs3)cc2)CC1	nt	15.1%	nt	nt
Cc1ccc(Cn2c(C)c3cnn(CC(=O)N4CCN(c5ccc(F)cc5)CC4)c(=O)c3c2C)cc1	-85.5%	?	-26.0%	14.1µM*
CCCNC(=O)c1ccc2c(c1)sc1nc(-c3ccc(C)cc3)cn12	?	13.6%	2.0%	4.1%
C#Cc1cccc(Nc2nc3cc(C(=O)O)ccc3c3cncnc23)c1	nt	25.1µM*	?	nt
O=C1NC(=O)C(=Cc2ccc(-c3ccc(F)cc3O)o2)S1	?	24.1µM*	-27.3%[53.3 µM]	9.7%
COC1CC(O[C@H]2CC[C@@]3(C)C(=CC[C@]4(O)C3[C@H](O)[C@@H](O)[C@]3(C)[C@@H]([C@H](C)O)CC[C@@]34O)C2)OC(C)C1OC1CC(OC)C(OC2CC(OC)C(OC3OC(C)C(OC4OC(CO)C(O)C(O)C4O)C(OC)C3O)C(C)O2)C(C)O1 (some centres not stated)	nt	9.1%[12.6 µM]	7.1%[20.6 µM]	nt
C=CC(=O)Nc1cccc(Nc2nc(Nc3ccccc3)ncc2C)c1	nt	44.7µM*	2.3%	nt
CCOC(=O)c1ccc(N2C(=O)c3n[nH]c(-c4cccs4)c3C2c2ccc(CC)cc2)cc1 (configuration not stated)	-81.1%	13.9%	?	20µM*
COc1cc2ncnc(Nc3ccc(O)cc3)c2cc1OC	nt	-11.1%[57.5 µM]	1.7%	nt
COc1cccc(C2c3c(ncn(-c4ccccc4C#N)c3=N)Oc3ccc4ccccc4c32)c1 (configuration not stated)	nt	79.4µM*	nt	nt
CC(=O)NCC(=O)N1[C@@H]2CC[C@H]1c1ccc(Nc3ncc(C(F)(F)F)c(NC4CCC4)n3)cc12	nt	-4.2%	nt	nt
COCCn1c(SCC(=O)Nc2ccc(F)c(Cl)c2)nc2c(oc3ccccc32)c1=O	-45.0%	79.4µM*	-2.6%	3.8%
Cc1ccc(-c2ccc(=O)n(CC(=O)N(C3CCCCC3)C3CC3)n2)cc1	nt	2.1%	nt	nt
O=C(O)CN1C(=O)N/C(=C\c2cccn2-c2ccc(P(=O)(O)O)cc2)C1=O	nt	-3.2%	nt	nt
Fc1cccc(-c2nc(-c3ccncc3)no2)c1	3.98µM*	-2.5%	5.0%	40.0%
COc1ccc(NC(=O)c2ccc(-c3nc(CSc4ccc(C)cc4)c(C)o3)cc2)cc1Cl	-8.0%	-3.0%	-8.5%	4.47µM*
Cc1cccc(-n2c(C)cc(C(=O)C(=O)Nc3ccccc3F)c2C)c1C	-20.3%	3.7%	-24.9%	8.91µM*

Source: PubChem BioAssay (National Center for Advancing Translational Sciences (NCATS))
